Hit rate of the full screen: of about 5,500 compounds, about 2,000 (36%) were called active. Another 18% or so got no clear call; they are omitted. Rule as the data show it: active = normalized growth mostly below about 0.91 (no sharp cut-off); inconclusive = no clear call, values can overlap the other calls; inactive = mostly above about 0.92. The list shows a part of the results.
Assay: chemical genetic growth profiling, strain panel (AID 1159580);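 also: tested at 20 µM; growth read once vehicle control cultures reached saturation at 30 °C; 1 = growth at the plate median or of vehicle wells; lower values mean less growth of the strain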
Conditions: S. cerevisiae deletion strains, growth OD

Measured: normalized growth

N#C/C(=C\c1c[nH]c2ccccc12)C(=O)c1ccc(O)c(O)c1
inactive: locus YAL013W, strain DEP1, active compounds read low 1.02 | locus YAL040C, strain CLN3, active compounds read low 0.987 | locus YCL061C, strain MRC1 (second series), active compounds read low 1.02 | locus YDR150W, strain NUM1, active compounds read low 1.01 | locus YDR363W, strain ESC2, active compounds read low 1.03 | locus YER002W, strain NOP16, active compounds read low 1.01 | locus YGR078C, strain PAC10, active compounds read low 1.02 | locus YJR075W, strain HOC1, active compounds read low 0.996 | locus YMR307W, strain GAS1, active compounds read low 1.03 | locus YNL175C, strain NOP13, active compounds read low 1 | locus YNL197C, strain WHI3, active compounds read low 1.02 | locus YNL224C, strain SQS1, active compounds read low 1 | locus YNL322C, strain KRE1, active compounds read low 1 | locus YOR083W, strain WHI5 (second series), active compounds read low 0.973 | locus YPL241C, strain CIN2, active compounds read low 1.02

O=C1Nc2ccccc2/C1=C\c1cccc2ccccc12
active: locus YHR030C, strain SLT2, active compounds read low 0.663 | locus YLR113W, strain HOG1, active compounds read low 0.667 | locus YPL256C, strain CLN2, active compounds read low 0.694
inactive: locus YAR019C, strain CDC15, active compounds read low 0.97 | locus YBL105C, strain PKC1, active compounds read low 0.955 | locus YBR135W, strain CKS1, active compounds read low 0.971 | locus YBR136W, strain MEC1, active compounds read low 0.97 | locus YBR160W, strain CDC28, active compounds read low 0.977 | locus YDL017W, strain CDC7, active compounds read low 0.963 | locus YDL028C, strain MPS1, active compounds read low 0.972 | locus YDL101C, strain DUN1, active compounds read low 0.985 | locus YDL108W, strain KIN28, active compounds read low 0.969 | locus YDL132W, strain cdc53, active compounds read low 0.965 | locus YDL214C, strain PRR2, active compounds read low 0.815 | locus YDR052C, strain DBF4, active compounds read low 0.976 | locus YDR054C, strain cdc34, active compounds read low 0.982 | locus YDR226W, strain ADK1, active compounds read low 0.96 | locus YDR477W, strain SNF1, active compounds read low 0.773 | locus YER123W, strain YCK3, active compounds read low 0.777 | locus YER133W, strain GLC7, active compounds read low 0.809 | locus YFL009W, strain cdc4, active compounds read low 0.98 | locus YFL029C, strain CAK1, active compounds read low 0.964 | locus YFR003C, strain YPI1, active compounds read low 0.972 | locus YFR019W, strain FAB1, active compounds read low 0.904 | locus YFR028C, strain CDC14, active compounds read low 0.972 | locus YGR040W, strain KSS1, active compounds read low 0.792 | locus YGR052W, strain FMP48, active compounds read low 0.807 | locus YGR092W, strain DBF2, active compounds read low 0.708 | locus YHR079C, strain IRE1, active compounds read low 0.73 | locus YHR082C, strain KSP1, active compounds read low 0.741 | locus YHR205W, strain SCH9, active compounds read low 0.668 | locus YIL147C, strain SLN1, active compounds read low 0.968 | locus YJL095W, strain BCK1, active compounds read low 0.718 | locus YJL128C, strain PBS2, active compounds read low 0.914 | locus YJL157C, strain FAR1, active compounds read low 0.796 | locus YJR016C, strain ILV3, active compounds read low 0.966 | locus YJR066W, strain TOR1 (second series), active compounds read low 0.738 | locus YJR066W, strain TOR1, active compounds read low 0.798 | locus YKL048C, strain ELM1, active compounds read low 0.886 | locus YKL067W, strain YNK1, active compounds read low 0.855 | locus YKL101W, strain HSL1, active compounds read low 0.816 | locus YKL193C, strain SDS22, active compounds read low 0.968 | locus YKL203C, strain TOR2, active compounds read low 0.857 | locus YLR133W, strain CKI1, active compounds read low 0.803 | locus YLR403W, strain SFP1, active compounds read low 0.727 | locus YML070W, strain DAK1, active compounds read low 0.803 | locus YMR001C, strain CDC5, active compounds read low 0.957 | locus YMR205C, strain PFK2 (second series), active compounds read low 0.862 | locus YMR277W, strain FCP1, active compounds read low 0.963 | locus YNL006W, strain LST8, active compounds read low 0.964 | locus YNL020C, strain ARK1, active compounds read low 0.784 | locus YNL161W, strain CBK1, active compounds read low 0.96 | locus YNL183C, strain NPR1, active compounds read low 0.784 | locus YNL207W, strain RIO2, active compounds read low 0.958 | locus YNL222W, strain SSU72, active compounds read low 0.971 | locus YNL307C, strain MCK1 (second series), active compounds read low 0.752 | locus YOL078W, strain AVO1, active compounds read low 0.973 | locus YOL136C, strain PFK27, active compounds read low 0.808 | locus YOR061W, strain CKA2, active compounds read low 0.867 | locus YOR119C, strain RIO1, active compounds read low 0.885 | locus YOR231W, strain MKK1, active compounds read low 0.807 | locus YOR329C, strain SCD5, active compounds read low 0.966 | locus YPL031C, strain PHO85, active compounds read low 0.738 | locus YPL153C, strain RAD53, active compounds read low 0.78 | locus YPL204W, strain HRR25, active compounds read low 0.699 | locus YPL209C, strain IPL1, active compounds read low 0.967 | locus YPR025C, strain CCL1, active compounds read low 0.972 | locus YPR106W, strain ISR1, active compounds read low 0.959 | locus YPR111W, strain DBF20, active compounds read low 0.949 | strain NNK1, active compounds read low 0.953 | strain TSCII, active compounds read low 0.965

— PubChem BioAssay AID1159580 (chemical genetic matrix, 2015)
